# Test results as given in PubChem BioAssay.
# Calls of active or inactive are those of the source.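 How the source made its calls: active means primary screen hit whose fluorescence ratio, in both repeats, exceeds the weak agonist control mean by 3 SD; inactive means the rest.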
# Tested on: TRPC4 (transient receptor potential cation channel C4 beta), mouse
# Experiment: potentiation of DAMGO EC20 TRPC4 response – cell-based, second round, Fluo-4, HEK293 TRPC4beta/mu-opioid, 1 µM, confirmation (AID 2554)
# Details: DAMGO EC20, Fluo-4 calcium flux, at 1 µM; active compounds read high
SMILES,outcome,potentiation
COc1ccc(-n2nc(C(=O)NCC(=O)NCCCN3CC(C)CC(C)C3)c3ccccc3c2=O)cc1Cl (stereo not given),inactive,–
Cc1cc(OCC(=O)N(C(C)C)C(C)C)cc(C)c1Br,inactive,–
CCCCCCn1c(N2CCN(c3ccccc3)CC2)nc2c1c(=O)n(C)c(=O)n2C,–,9% (active)
CCC(=O)NC(C)C(c1cccs1)N1CCN(c2ccccc2)CC1 (stereo not given),inactive,–
Cc1ccc(-c2nnc(N3CCC(C)CC3)c3ccccc23)cc1C,–,7% (active)
Cc1cc(C(C)(C)C)c(O)c(C)c1CC1=NCCN1,inactive,–
Cc1sc2ncnc(NCC(c3ccccc3)N(C)C)c2c1C (stereo not given),inactive,–
O=C(NCc1ccccc1)C1=C[C@H](c2ccc(Br)cc2)C[C@H](OCc2ccc(CO)cc2)O1,inactive,–
O=C(Nc1ccccc1)C1=C[C@H](C2CCCCC2)C[C@H](OCc2ccc(CO)cc2)O1,inactive,–
Cc1ccc(S(=O)(=O)N2CCC(N3CCN(C)CC3)CC2)cc1Cl,–,12% (active)
Cc1cc(OCC(=O)NC2CCCCC2)ccc1Cl,inactive,–
O=[N+]([O-])c1ccc(/C=N/Nc2nc(N3CCCCC3)nc(N3CCCCC3)n2)o1,inactive,–
Cc1cccc(/C=N/NC(=O)c2cccc(Cl)c2)n1,inactive,–
S=C(NCCc1ccccn1)NC1CCCCC1,inactive,–
Cc1cccc(Cc2c(C)nc3c(C(=O)NCc4ccco4)cnn3c2C)c1,inactive,–
Cc1ccc(Cn2c(=N)c(C(=O)NC3CCCC3)cc3c(=O)n4ccccc4nc32)cc1,–,8% (active)
COC(=O)[C@@]12CCCCN1[C@H](c1ccc(-c3cccc(Cl)c3)c(OC)c1)[C@H]1C(=O)N(C)C(=O)[C@H]12,inactive,–
CC1=C(C(=O)NCc2ccccc2)C(c2cc(Br)cc(Br)c2OC(C)C)NC(=O)N1 (stereo not given),inactive,–
CC1Cc2ccccc2N1C(=O)CSc1nc2c(c(=O)n(C)c(=O)n2C)n1Cc1ccc(F)cc1 (stereo not given),–,36% (active)
CCN1CCN(c2ccc(S(=O)(=O)N3CCOCC3)cc2NC(=O)c2ccccc2OC(F)F)CC1,inactive,–

SMILES,outcome,potentiation
O=C1C(Cl)=C(Nc2cccc(O)c2)C(=O)N1Cc1ccccc1,inactive,–
O=C(NCc1ccccc1)C1=C[C@H](c2ccc(C(F)(F)F)cc2)C[C@H](OCc2ccc(CO)cc2)O1,inactive,–
COc1ccc(C)c(NC(=O)NCCc2cnc[nH]2)c1,inactive,–
CN(C)CCNc1ccc(Cl)cc1[N+](=O)[O-],inactive,–
CCn1c(O)c(N=NC(=O)c2cccc(S(=O)(=O)N3CCCCC3)c2)c2ccccc21,inactive,–
Cc1onc(-c2ccccc2)c1C(=O)NNC(=S)NC(=O)c1ccc2c(c1)OCO2,inactive,–
COc1ccc(Cl)cc1C(=O)NCCN(C)C,inactive,–
O=C1NCN(c2ccccc2)C12CCN(CCCC(c1ccc(F)cc1)c1ccc(F)cc1)CC2,inactive,–
Cc1ccc(/C=N/NC(=O)NC2CCCCC2)o1,–,10% (active)
O=C(Nc1cccc(Cl)c1)c1cnn2cccnc12,–,16% (active)
COc1c(C)cc(C(=O)C2CCCN(Cc3cccc4nccnc34)C2)cc1C (stereo not given),inactive,–
O=C(c1cccc([N+](=O)[O-])c1)N1CCCC(C(=O)N2CCCCCC2)C1 (stereo not given),inactive,–
CCOc1ccc(-n2c(SCC(=O)O)nc3sc4c(c3c2=O)CCCC4)cc1,inactive,–
Cc1cc(-c2ccc(C)c(S(=O)(=O)N3CCN(C(=O)c4ccco4)CC3)c2)on1,inactive,–
O=C(NC1CCN(Cc2ccccc2)CC1)C12CC3CC(CC(C3)C1)C2,inactive,–
Cc1cccc(/C=N/NC(=O)c2cc(Br)ccc2O)n1,–,24% (active)
C1CCN(c2nc(N3CCCC3)nc(N3CCNCC3)n2)C1,inactive,–
CNc1nc(N2CCc3ccccc32)ncc1F,–,27% (active)
Cc1cccc(Cn2c(N3CCN(c4ccccc4)CC3)nc3c2c(=O)n(C)c(=O)n3C)c1,inactive,–
O=C(Nc1cccc(Cl)c1)N1CCN(C/C=C/c2ccccc2)CC1,inactive,–
